Source: PubChem BioAssay (Broad Institute)
aSyn 5UTR act – Activators via SNCA 5'UTR binding, MLPCN. alpha-synuclein 5'UTR reporter, activators screen. activity score, % (tested at 7.5 µM), hits read low. actives 7.1% (n = 300,000); in the data active = activity score below about -60%
An asterisk follows results filed as active. Only a sample is shown.

SMILES	aSyn 5UTR act
CC(C)CCNC(=O)c1ccc(Cl)c(N)c1	-81*
Cc1cccc(NC(=O)c2ccc3c(c2)CCN3S(C)(=O)=O)c1	-203*
Cn1c(O)c(N=NC(=O)c2ccccc2O)c2ccccc21	-103*
CCOc1ccc2nc(NC(=O)Nc3cccs3)sc2c1	-103*
Oc1cccc(C(Nc2nccs2)c2ccc3cccnc3c2O)c1 (stereo unspecified)	132
COc1ccc(-c2csc(=Nc3ccccc3)n2CCO)cc1	-100*
c1cncc(CSc2ccc(-c3ccc4c(c3)OCO4)nn2)c1	-109*
COc1ccc(C(=O)Nc2nc3cc4c(cc3s2)OCCO4)c(OC)c1	-63*
Cc1cc(C)nc(/N=C(\N)Nc2ccc3c(c2)OCCO3)n1	-126*
C=CCNCCCCOc1ccc(OCc2ccccc2)cc1	-80*
O=C(N/N=C/c1cc(Br)ccc1O)c1cccc(N2CCCC2=O)c1	68
Fc1cccc(/C=N/Nc2ncnc3nc[nH]c23)c1	-93*
CC1(C)CC(=O)c2c(O)cc(OCc3ccc(Br)cc3)cc2O1	-165*
Cc1nc(-c2ccc(NC(=O)Cc3ccccc3)cc2)cs1	-164*
Cc1nc(SCC(=O)Nc2ccc3c(c2)OCO3)c(C#N)c2c1CCCC2	-140*
Cc1ccn2c(CN3CCOCC3)c(-c3ccccc3)nc2c1	-126*
O=C(NNC(=O)c1ccccc1F)c1cccc(-n2cccc2)c1	-74*
O=C(/C=C/Nc1cccc(C(F)(F)F)c1)c1ccc(Oc2ncccn2)cc1	-94*
Cc1c(/C=N/Nc2ccc(C(=O)O)cc2)c2ccccc2n1C	-119*
O=C(O)c1ccc(/C=N/Nc2ccc(F)cc2F)cc1	-111*
Brc1ccc(-c2cn3c(n2)SCC3)cc1	-179*
O=C(CSCc1ccccc1Cl)Nc1ccc2c(c1)OCCO2	-152*
CCCCc1nnc(NC(=O)C2=COCCO2)s1	-64*
O=C(Nc1ccccc1O)c1csc2c1CCCC2	-157*
CCNc1nc(N)c(C(=O)c2ccc(Cl)s2)s1	-188*
SMILES	aSyn 5UTR act
Cc1ccccc1CS(=O)(=O)c1ncc(Cl)c(C(=O)Nc2ccc(F)cc2)n1	64
O=C(Cc1ccccc1)n1nc(-c2ccco2)nc1SCc1ccccc1	-71*
Cc1ccc(OCCn2cnc3ccccc3c2=O)c([N+](=O)[O-])c1	-157*
c1ccc(-c2noc(-c3ccc4c(c3)OCO4)n2)nc1	91
COc1cccc2cc(C(=O)OCC(=O)NCc3ccc4c(c3)OCO4)c(=O)oc12	-92*
Cn1c(C(=O)Nc2ccc3c(c2)OCO3)cc2sccc21	-245*
Cc1cc(C)n2c(Br)c(CSc3nc4ccccc4s3)nc2n1	-79*
CCCn1c(=O)c2ccccc2n2c(SCc3nc4ccccc4s3)nnc12	-160*
Clc1ccccc1/C=C/c1ccnc2ccccc12	-109*
O=C(CCNc1ccccc1)c1ccc2c(c1)OCO2	-193*
CC(C)Nc1nnc(SCC(=O)Nc2ccc3c(c2)C(=O)c2ccccc2C3=O)s1	-184*
O=C(COC(=O)c1ccc(Cl)nc1)c1ccc2c(c1)OCCO2	-71*
CC1SCC(NC(=O)c2ccc(Cl)cc2)CS1 (stereo unspecified)	-111*
COc1cc(/C=C(/C(=O)c2cccs2)c2nc3ccccc3[nH]2)ccc1O	-86*
COc1cc(NC2CCCCC2O)c2nc(-c3ccc(Cl)cc3)ccc2c1 (stereo unspecified)	-94*
O=C(Cc1c[nH]c2ccccc12)N1CCc2ccccc21	-63*
O=C(Nc1ccccc1F)c1ccc(-c2cccc([N+](=O)[O-])c2)o1	-141*
Cn1c(SCc2c(F)cccc2Cl)nnc1-c1cccs1	-83*
CC(C)CN=c1cc(-c2ccccc2)oc2ccc(Cl)cc12	-123*
Cn1c(=N)n(CC(=O)c2ccc(Cl)c(Cl)c2)c2ccccc21	81
COC(=O)c1cnc(Oc2ccc(NC(=O)NC(=O)c3c(OC)cccc3OC)cc2)cc1C(F)(F)F	74
Cc1cc(OCC(=O)NC(C)(C)C)ccc1Cl	-93*
O=C1/C(=C/c2cccnc2)CC/C1=C\c1cccnc1	-65*
N#C/C(=C\c1cccs1)c1nc2ccccc2[nH]1	-256*
COc1cccc(C(=O)Nc2cccc(OC(C)=O)c2)c1	-90*
SMILES	aSyn 5UTR act
O=C(CSc1ccccn1)Nc1ccc2c(c1)CCC2	-77*
C=CCNC(=O)C1CC(=O)N(c2ccc(OCC(=O)Nc3ccccc3)cc2)C1 (stereo unspecified)	-94*
CCOC(=O)N/N=C/C=C/c1ccccc1	-105*
COc1ccc(-c2c(C)nn(-c3ccccc3)c2N)cc1	-110*
O=C(NNC(=S)Nc1ccccc1)c1ccc(O)cc1	-131*
Cc1cccn2cc(CNc3ccccc3)nc12	-73*
O=C(Nc1nccs1)c1c(O)c2c([nH]c1=O)CCCC2	-209*
CCCOc1ccccc1/C=C(\C#N)C(=O)Nc1cccnc1	-85*
Cc1nc2cc(NC(=O)NCCC3=CCCCC3)ccc2o1	-151*
C=CCn1c(O)c(C=Nc2ccccc2)sc1=S	-107*
COC(=O)CCc1sc(Nc2ccccc2)nc1-c1ccc(OC)cc1	-62*
CCCOC(=O)c1ccc(-c2ccc(C=O)o2)cc1	-97*
O=C(Nc1ccc(-c2cn3ccccc3n2)cc1)c1cccs1	-129*
COc1cccc(NC(=O)N2CCc3ccccc3C2)c1	-104*
Cc1ccc(C(=O)N/C(N)=N/c2nc3ccccc3o2)cc1	-114*
O=C(N/N=C/c1cn(-c2cccs2)nc1-c1ccccc1)c1ccc(O)cc1	-65*
O=C(N/N=C/c1cn(Cc2ccccc2)c2ccccc12)c1cc(O)cc(O)c1	62
COc1ccc(C2=NNC(c3cc(Cl)cc4c3OCOC4)C2)c(O)c1 (stereo unspecified)	-73*
O=C(Nc1nccs1)c1ccc(-c2ccccc2Cl)o1	-286*
O=C(N/N=C/c1cccs1)c1n[nH]c2c1CCC2	68
C/C(=N\NC(=O)c1ccco1)c1cc2ccccc2o1	-94*
Cc1ccccc1C(=O)Nc1ccc(N2CCCC2)cc1	-154*
c1ccn2cc(-c3ccc4c(c3)OCCO4)nc2c1	98
O=C(N/N=C/c1ccc(N2CCOCC2)cc1)c1ccccn1	-103*
CC(C)(C)c1ccc(OC(=O)N2CCOCC2)cc1	-111*
SMILES	aSyn 5UTR act
O=C(N/C=C/c1ccccc1)c1ccccc1	-135*
CCCCOC(=O)Nc1ccc(C(N)=O)cc1	-94*
COc1ccc2nc(/N=C/c3c(C)[nH]n(-c4ccc(C)cc4)c3=O)sc2c1	-73*
CCS(=O)(=O)N1CCC(c2nc(-c3ccc(C)cc3)no2)CC1	-78*
O=C(CSc1nnnn1-c1ccccc1)c1ccco1	-63*
COc1cc(/C=N/Nc2ccc(C(F)(F)F)cn2)ccc1O	-147*
Cn1cc(Cl)cc(C(=O)Nc2ccccc2)c1=O	-133*
